Sampled rows, rich in hits. Any-hit rate of the full collection: about 3.5%.
Pf apPOL inh – Pf-apPOL DNA polymerase inhibition. Recombinant Pf-apPOL, molecular beacon fluorescence, 1.5 h. AID 1794808. inhibition, % at 10 µM. 0.25% of 210,000 active
mHTT-CaM PPI inh – disrupts binding of mutant huntingtin to calmodulin; AlphaScreen His-mHTT/GST-CaM binding, luminescence; P42858; inhibition, % at 15 µM; 3.6% of 190,000 active
Of the large screens only hits and unclear results are named; the others gave an inactive call; ! = a repeat was not active. No stated cut-off is given here; in the data, active means inhibition above about 50%; inactive means the rest.

COc1ccc(N=c2scc(-c3ccc(Br)cc3)n2CCO)cc1	mHTT-CaM PPI inh 59
COc1cc(O)c(CN2CCCC2)c2oc(-c3ccccc3)cc(=O)c12	none
COc1cc(/C=C(\C#N)c2nn(CCO)c(N)c2C#N)cc2c1OCO2	none
CCCN1CCN(C(=O)C2CC(=O)N(CCc3ccc(OC)c(OC)c3)C2)CC1 (stereo unspecified)	none
CCN1C(=O)Cc2cc(C(=O)N3CCN(c4ccccc4C)CC3)ccc21	mHTT-CaM PPI inh 68.0
Cc1ccc(C2=NNC3(S2)C(=O)Nc2ccc(C)cc23)cc1 (stereo unspecified)	mHTT-CaM PPI inh 100
O=C1C2=C(Nc3[nH]n(-c4ccccc4)c(=O)c3C2c2ccc([N+](=O)[O-])cc2)c2ccccc21 (stereo unspecified)	mHTT-CaM PPI inh 50
COc1ccccc1OCC(=O)Nc1ccc(C(C)=O)cc1	none
Cc1cc(=O)[nH]c(SCC(=O)Nc2cc(C(F)(F)F)ccc2Cl)n1	none
COc1cccc(C=C2Oc3cc(OCC(C)=O)ccc3C2=O)c1	none
O=C(O)C1CCCCC1C(=O)NCc1ccncc1 (stereo unspecified)	none
COc1ccccc1S(=O)(=O)c1c(C)cc(C)cc1C	none
Cc1nn(-c2ccccc2)nc1C(=O)Oc1ccc(C(C#N)=Cc2ccc(C(F)(F)F)cc2)cc1	none (no result: mHTT-CaM PPI inh)
CN(C)CC1C(=O)N(c2ccccc2)N(c2ccccc2)C1=O	mHTT-CaM PPI inh 72
CN(CC1CCCO1)S(=O)(=O)c1ccc(C(=O)N2CCc3ccccc3C2)cc1 (stereo unspecified)	none
O=C(Nc1nc(-c2ccccn2)cs1)c1nc2ccccc2s1	mHTT-CaM PPI inh 100.0
CCc1cccc(NC(=O)N2CCC(c3nc4ccncc4n3C)C2)c1 (stereo unspecified)	none
CCCNC(=O)c1nc(C)n(C2CCN(C)CC2)c1C	none
COc1cc(/C=C2/SC(c3ccc(C)cc3)=NC2=O)cc(OC)c1OC	none
CCOc1ccc(C(=O)Nc2ccc(N(CC)CC)cc2)cc1[N+](=O)[O-]	none
Cn1ncc(N2CCCC(C(=O)NCCCN3CCCC3=O)C2)cc1=O (stereo unspecified)	mHTT-CaM PPI inh 100
COC(=O)N1CCN(c2cccc(Cl)c2)CC1	none
O=C(CSc1nnc2c(n1)[nH]c1ccccc12)Nc1ccccc1F	none
Cc1ccc(Nc2cc(C)c(O)c(C)c2)cc1	mHTT-CaM PPI inh 84
OCCn1c(-c2ccc(Cl)cc2)csc1=Nc1ccccc1	mHTT-CaM PPI inh 69
CC(C)(C)c1csc(CN2CCN(CC(=O)NC3CCCCC3)CC2)n1	mHTT-CaM PPI inh 100
CCOc1ccc(-n2nnc(C(=O)Nc3cc(C)on3)c2C)cc1	none
Oc1c(I)cc(I)cc1C=NCc1ccc(F)cc1	none (no result: mHTT-CaM PPI inh)
COc1ccc(OCC(=O)Nc2cc(-c3nc4ncccc4o3)ccc2C)cc1	none
Cc1oc(C2CCN(C(=O)Nc3cccc(C#N)c3)CC2)nc1C(=O)N1CCCC1	none
CCOc1ccccc1C(=O)n1cc(Cl)cn1	Pf apPOL inh 97.7!
CC(C)CCN1COc2ccc3c4c(oc3c2C1)C(=O)c1ccccc1C4=O	mHTT-CaM PPI inh 74
CC(=O)Nc1ccc(Nc2nc(-c3ccccn3)cs2)cc1	mHTT-CaM PPI inh 92
N#C/C(=C\c1ccc([N+](=O)[O-])cc1)c1nc2ccccc2[nH]1	none
Cc1ccc(NC(=O)CCN2CCN(C/C=C/c3ccccc3)CC2)cc1	none
CCOC(=O)c1oc2cc(OC(=O)c3cccc([N+](=O)[O-])c3)ccc2c(=O)c1-c1ccccc1OC	none
O=c1[nH]c(-c2ccc(F)cc2)cn1-c1ccc(Br)cc1	none
CCOc1ccc(CNc2ccc3c(c2)ncn3C(C)(C)C)cc1	none
O=C(c1ccoc1)N1CCCC2(C1)Nc1ccccc1NC2=NCc1ccccc1 (stereo unspecified)	mHTT-CaM PPI inh 100
COc1ccc(C(=O)NNS(=O)(=O)c2cn(C)cn2)cc1OC1CCCC1	none (no result: mHTT-CaM PPI inh)
CCOc1ccccc1C1C(C#N)=C(C)NC2=C1C(=O)CC(c1ccc(Cl)cc1)C2 (stereo unspecified)	mHTT-CaM PPI inh 52
CCN1CCN(C(=O)Cn2cc(C)sc2=NC(=O)c2cccc(Cl)c2)CC1	none
O=[N+]([O-])c1ccc(Sc2cccs2)c([N+](=O)[O-])c1	mHTT-CaM PPI inh 64 (no result: Pf apPOL inh)
O=C(c1nccc2ccccc12)N1CCC2(CC1)NC(=O)N(Cc1cccc(Cl)c1)C2=O	none
COc1ccc(C2/C=C\C(c3ccc(OC)cc3)N(Cc3ccc(F)cc3)C(=O)C(=O)N2Cc2ccc(F)cc2)cc1 (stereo unspecified)	none
Cn1cnnc1C1CCCN(C(=O)CCc2ccccc2)C1 (stereo unspecified)	none
CCCn1cc(S(=O)(=O)Nc2ccc(Cl)cc2F)c2cccnc21	none
CC(=O)Nc1ccc(OCC(O)Cn2c3ccccc3c3ccccc32)cc1 (stereo unspecified)	none
Cc1ccc(NC(=O)CN2CCc3ccccc3C2C(=O)N2CCC(C)CC2)cc1C (stereo unspecified)	none
COc1cc(OC)cc(C2=Cc3ccccc3C(CC(=O)c3ccco3)N2c2ccc(-c3cncnc3)cc2)c1 (stereo unspecified)	mHTT-CaM PPI inh 97
O=C(CN1C(=O)C(c2ccc(F)cc2)=NC12CCCC2)Nc1ccccc1F	none
Cc1ccc(/C=C2\N=C(c3ccc(F)cc3)OC2=O)cc1	none
O=C(CN1C(=O)C(c2ccccc2)=NC12CCCC2)Nc1ccc(F)c(F)c1	none
Cc1cccc(CN2CCCC(C(=O)N3CCCCCC3)C2)c1 (stereo unspecified)	none
CCc1[nH]nc2c1C1(C(C#N)=C(N)O2)c2ccccc2-c2ccccc21	none
Cc1ccccc1C(=O)N1CCc2nc[nH]c2C1	none
O=C1OCCN1C(=O)[C@H]1[C@H](c2ccc([N+](=O)[O-])cc2)C(c2ccc(F)cc2)=NN1c1ccccc1	mHTT-CaM PPI inh 54
COc1ccccc1N1COc2ccc(F)cc2C1	none
CCn1c(N2CCC(C(=O)NCc3ccco3)CC2)cc(=O)n(C)c1=O	mHTT-CaM PPI inh 52
CCCC(=O)NC(c1ccc(N(C)C)cc1)c1cc(Cl)c2cccnc2c1O (stereo unspecified)	none
Cc1ccc(C)c(N=Cc2cc3c(cc2[N+](=O)[O-])OCO3)c1	mHTT-CaM PPI inh 66 (no result: Pf apPOL inh)
CN(C)CCCN(C(=O)c1cccc(C(F)(F)F)c1)c1nc2ccc(F)cc2s1	mHTT-CaM PPI inh 55
O=S1(=O)N[C@@H](Cc2ccccc2)COc2cc(N3CCCCC3)ccc21	none
O=c1cc(-c2ccc(O)cc2)oc2cc(O)cc(O)c12	none (no result: mHTT-CaM PPI inh)
CCOC(=O)C12CC1/C(=N\O)c1ccccc1O2 (stereo unspecified)	none (no result: mHTT-CaM PPI inh)
CCCCOc1ccc(/C=c2\sc3nc(-c4ccncc4)nn3c2=O)cc1	none
O=C1CCc2cc(NC(=O)c3cccnc3)ccc2N1	none
O=C(NCC(O)c1ccc(C(F)(F)F)cc1)C1(c2ccccc2)CCOCC1 (stereo unspecified)	none
C=CCOc1ccc(C2C(=C(O)c3ccc(OC)cc3)C(=O)C(=O)N2CCCn2ccnc2)cc1 (stereo unspecified)	none
CCCNC(=O)c1cn2ccnc(-c3ccc(F)cc3)c2n1	none

Source: PubChem
